In PubChem BioAssay (EPA / NIEHS):
Results filed as inconclusive are left out. The source made the active and inactive calls. How the source made its calls: active means hit-call score of the fitted dose curve at least 0.9, where 1 is the maximum; inconclusive means response in the unintended direction; inactive means score below 0.9.

Key:
[1] = target: Estrogen receptor (Homo sapiens) + Estrogen receptor beta (Homo sapiens) (UniProt P03372+Q92731); test: OT_ER_ERaERb_1440: Odyssey Thera (OT) 24-hour HEK293T Protein-Complementation Assay for Estrogen Receptor-alpha/-beta Homodimer (AID 2283356);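 further: heteromer of ER alpha and ER beta binding domains; hits raise reporter fluorescence and both agonists and antagonists give an increase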
Chain of Estrogen receptor (Homo sapiens) + Estrogen receptor beta (Homo sapiens) (P03372 whole entry, looked up, the tested form may be a part): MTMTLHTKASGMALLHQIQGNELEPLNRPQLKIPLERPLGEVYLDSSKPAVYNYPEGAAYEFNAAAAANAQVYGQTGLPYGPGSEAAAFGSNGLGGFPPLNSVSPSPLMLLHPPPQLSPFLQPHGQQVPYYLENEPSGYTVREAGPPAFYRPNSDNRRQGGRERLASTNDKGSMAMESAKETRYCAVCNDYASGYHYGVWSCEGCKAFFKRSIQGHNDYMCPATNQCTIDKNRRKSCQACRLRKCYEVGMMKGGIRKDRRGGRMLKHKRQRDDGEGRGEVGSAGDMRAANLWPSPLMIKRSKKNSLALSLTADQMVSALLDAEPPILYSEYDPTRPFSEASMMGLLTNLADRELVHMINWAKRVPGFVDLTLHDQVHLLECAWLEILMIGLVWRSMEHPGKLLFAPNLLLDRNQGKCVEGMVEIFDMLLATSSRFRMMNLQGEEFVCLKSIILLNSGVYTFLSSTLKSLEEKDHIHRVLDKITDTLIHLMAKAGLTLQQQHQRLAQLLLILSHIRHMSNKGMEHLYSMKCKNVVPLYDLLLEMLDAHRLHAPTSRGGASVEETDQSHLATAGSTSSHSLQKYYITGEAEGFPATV
Chain of Estrogen receptor (Homo sapiens) + Estrogen receptor beta (Homo sapiens) (Q92731 whole entry, looked up, the tested form may be a part): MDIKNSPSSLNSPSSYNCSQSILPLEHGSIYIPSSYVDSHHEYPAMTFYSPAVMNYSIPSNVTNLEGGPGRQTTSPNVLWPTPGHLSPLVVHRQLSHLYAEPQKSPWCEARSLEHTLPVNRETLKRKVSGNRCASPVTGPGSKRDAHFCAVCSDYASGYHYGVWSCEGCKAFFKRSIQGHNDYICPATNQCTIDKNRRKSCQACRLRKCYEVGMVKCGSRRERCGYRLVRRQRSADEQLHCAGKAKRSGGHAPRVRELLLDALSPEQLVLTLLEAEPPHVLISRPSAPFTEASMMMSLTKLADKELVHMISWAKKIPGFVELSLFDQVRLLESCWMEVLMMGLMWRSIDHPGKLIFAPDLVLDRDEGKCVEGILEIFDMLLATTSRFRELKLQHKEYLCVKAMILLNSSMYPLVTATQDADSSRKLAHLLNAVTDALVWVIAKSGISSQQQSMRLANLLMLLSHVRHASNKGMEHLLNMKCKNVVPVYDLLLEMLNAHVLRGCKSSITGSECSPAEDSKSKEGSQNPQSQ
Outline: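 HEK293T cells stably expressing a PCA pair of ERα LBD (aa 310-547) and ERβ LBD (aa 263-489) were dosed for 24 h. Fluorescence intensity increase versus DMSO vehicle was fitted as gain-of-signal.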

[2] = target: Peroxisome proliferator-activated receptor gamma (Homo sapiens) (UniProt P37231); test: NVS_NR_hPPARg: NovaScreen (NVS) Nuclear Receptor Binding Assay for human Peroxisome Proliferator-activated Receptor gamma (PPARg) (AID 2283370)
Chain of Peroxisome proliferator-activated receptor gamma (Homo sapiens) (P37231 whole entry, looked up): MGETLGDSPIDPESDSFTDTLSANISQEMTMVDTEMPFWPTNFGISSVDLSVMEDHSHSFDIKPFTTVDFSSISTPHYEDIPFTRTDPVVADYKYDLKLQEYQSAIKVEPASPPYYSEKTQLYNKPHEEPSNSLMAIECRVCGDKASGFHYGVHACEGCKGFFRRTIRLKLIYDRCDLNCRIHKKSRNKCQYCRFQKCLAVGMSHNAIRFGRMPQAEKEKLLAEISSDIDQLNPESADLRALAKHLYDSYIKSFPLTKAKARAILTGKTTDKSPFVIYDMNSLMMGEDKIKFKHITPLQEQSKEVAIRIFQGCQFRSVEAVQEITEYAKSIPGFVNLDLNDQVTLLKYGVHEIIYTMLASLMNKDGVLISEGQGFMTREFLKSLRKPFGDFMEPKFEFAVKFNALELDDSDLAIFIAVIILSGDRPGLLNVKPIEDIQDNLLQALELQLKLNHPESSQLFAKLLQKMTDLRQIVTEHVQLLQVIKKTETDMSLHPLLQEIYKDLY
Outline: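 Cell-free binding to extracted PPARg protein, read by fluorescence polarization 2 h after dosing; loss of signal relative to DMSO baseline marks displacement. Primary screen in duplicate at 25 uM, actives retested in concentration series.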

[3] = target: Estrogen receptor beta (Homo sapiens) (UniProt Q92731); test: OT_ER_ERbERb_1440: Odyssey Thera (OT) 24-hour HEK293T Protein-Complementation Assay for Estrogen Receptor-beta/-beta Homodimer (AID 2283380);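 further: scored as signal increase over DMSO baseline for both agonists and antagonists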
Chain of Estrogen receptor beta (Homo sapiens) (Q92731 whole entry, looked up, the tested form may be a part): as the sequence (Q92731 whole entry, looked up, the tested form may be a part) above
Outline: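 Fluorescence increase, nuclear for agonists or whole-cell for antagonists, relative to DMSO vehicle, quantified by laser scanning cytometer after fixation and Draq5 staining. Readout from 24 h treatment of HEK293T cells carrying complementation-paired ER beta LBD (aa 310-547).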

[4] = target: Estrogen receptor beta (Homo sapiens) (UniProt Q92731); test: OT_ER_ERbERb_0480: Odyssey Thera (OT) 8-hour HEK293T Protein-Complementation Assay for Estrogen Receptor-beta/-beta Homodimer (AID 2283357);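 further: active means signal gain over DMSO baseline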
Outline: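 ER-beta LBD homodimer PCA stably expressed in HEK293T; 8 h compound exposure, then formaldehyde fixation and Draq5 staining. Gain in nuclear/cytoplasmic fluorescence intensity versus DMSO vehicle, read on laser scanning cytometer.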

[5] = target: rat Serotonin Transporter (SERT), Slc6a4 (gene 25553) (UniProt P31652); test: NVS_TR_rSERT: NovaScreen (NVS) Transporter Assay for rat Serotonin Transporter (SERT) (AID 2283375)
Outline: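 Rat forebrain membranes were incubated with test chemical for 1 hour; radioligand binding to SERT was measured by filter-based scintillation counting. Primary screen ran in duplicate at 25 uM, with actives followed up in concentration series; DMSO served as negative control.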

[6] = target: human Thyroid Receptor Alpha (TRa), THRA (gene 7067) (UniProt P10827); test: NVS_NR_hTRa_Antagonist: NovaScreen (NVS) Nuclear Receptor Binding Assay for human Thyroid Receptor Alpha Antagonism (TRa) (AID 2283362);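 further: activity is loss of signal relative to DMSO baseline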
Outline: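 Cell-free binding assay on extracted receptor protein, read 1 h after chemical dosing by AlphaLISA chemiluminescence; loss of signal relative to DMSO baseline marks antagonism. Primary screen ran in duplicate at 25 uM, with concentration series for actives.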

[7] = target: human Norepinephrine Transporter (NET), SLC6A2 (gene 6530) (UniProt P23975); test: NVS_TR_hNET: NovaScreen (NVS) Transporter Assay for human Norepinephrine Transporter (NET) (AID 2283377);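 further: cell-free membrane protein extracted from CHO cells expressing human NET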;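 on AC50: displacement of radioligand from human NET seen as loss of scintillation signal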
Chain of human Norepinephrine Transporter (NET), SLC6A2 (gene 6530) (P23975 whole entry, looked up): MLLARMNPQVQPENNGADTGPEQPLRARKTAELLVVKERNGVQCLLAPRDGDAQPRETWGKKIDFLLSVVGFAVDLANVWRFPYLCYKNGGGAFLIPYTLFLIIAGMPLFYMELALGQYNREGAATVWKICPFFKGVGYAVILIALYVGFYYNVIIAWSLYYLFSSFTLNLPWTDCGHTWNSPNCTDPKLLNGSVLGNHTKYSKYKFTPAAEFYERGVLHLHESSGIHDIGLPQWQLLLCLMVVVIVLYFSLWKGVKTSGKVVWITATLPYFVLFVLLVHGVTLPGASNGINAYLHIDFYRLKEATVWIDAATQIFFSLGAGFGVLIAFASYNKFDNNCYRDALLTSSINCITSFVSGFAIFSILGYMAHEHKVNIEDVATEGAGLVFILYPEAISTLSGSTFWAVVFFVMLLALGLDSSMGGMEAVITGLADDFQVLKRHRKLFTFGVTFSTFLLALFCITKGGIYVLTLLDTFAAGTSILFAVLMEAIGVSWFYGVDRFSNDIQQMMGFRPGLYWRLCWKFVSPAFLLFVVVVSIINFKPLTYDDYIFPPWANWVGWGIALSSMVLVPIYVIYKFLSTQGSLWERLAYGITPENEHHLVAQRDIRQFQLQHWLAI
Outline: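 Single-concentration duplicate screen at 25 uM, then concentration-response for actives; displacement of specific radioligand from human NET in CHO membrane extracts, filter-based scintillation detection at 1 h relative to DMSO.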

[8] = target: mouse Estrogen Receptor alpha (Era), Esr1 (gene 13982) (UniProt P19785); test: NVS_NR_mERa: NovaScreen (NVS) Nuclear Receptor Binding Assay for mouse Estrogen Receptor alpha (Era) (AID 2283378);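 further: hit means loss of bound radioligand signal relative to DMSO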
Chain of mouse Estrogen Receptor alpha (Era), Esr1 (gene 13982) (P19785 whole entry, looked up): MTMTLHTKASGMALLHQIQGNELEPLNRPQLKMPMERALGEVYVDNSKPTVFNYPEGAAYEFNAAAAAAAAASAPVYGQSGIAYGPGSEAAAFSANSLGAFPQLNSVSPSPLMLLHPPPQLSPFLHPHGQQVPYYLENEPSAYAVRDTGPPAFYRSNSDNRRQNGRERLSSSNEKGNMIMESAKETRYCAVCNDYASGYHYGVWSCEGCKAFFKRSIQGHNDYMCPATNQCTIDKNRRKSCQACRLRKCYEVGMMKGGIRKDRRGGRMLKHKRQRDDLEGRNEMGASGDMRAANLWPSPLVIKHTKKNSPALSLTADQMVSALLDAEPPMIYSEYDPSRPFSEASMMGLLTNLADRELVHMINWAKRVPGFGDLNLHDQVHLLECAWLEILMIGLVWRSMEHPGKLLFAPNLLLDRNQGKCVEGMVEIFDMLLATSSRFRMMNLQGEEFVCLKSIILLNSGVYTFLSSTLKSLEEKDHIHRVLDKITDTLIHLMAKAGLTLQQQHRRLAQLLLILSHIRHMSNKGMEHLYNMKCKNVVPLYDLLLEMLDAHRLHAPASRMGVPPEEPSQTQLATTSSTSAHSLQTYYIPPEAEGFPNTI
Outline: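 Cell-free radioligand binding with extracted mouse Era protein; competitive displacement of radiolabelled ligand, read by filter-based scintillation counting 18 hours after dosing. Loss of signal versus DMSO baseline taken as binding; single screening concentration 25 uM, actives followed in concentration series.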

[9] = target: Retinoic acid receptor alpha (Homo sapiens) (UniProt P10276); test: NVS_NR_hRAR_Antagonist: NovaScreen (NVS) Nuclear Receptor Binding Assay for human Retinoic Acid Alpha Receptor Antagonism (RAR) (AID 2283358)
Outline: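 RARalpha antagonism was read by TR-FRET as loss of binding signal versus DMSO, 2 h after chemical addition, in a biochemical format. Single-concentration duplicates (25 uM) were run first, and actives were retested in concentration series.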

[10] = target: Agonist Androgen Response Element (ARE), AR (gene 367) (UniProt P10275); test: OT_AR_ARELUC_AG_1440: Odyssey Thera (OT) 24-hour CHO-K1 Luciferase Assay for Agonist Androgen Response Element (ARE) (AID 2283379)
Chain of Agonist Androgen Response Element (ARE), AR (gene 367) (P10275 whole entry, looked up): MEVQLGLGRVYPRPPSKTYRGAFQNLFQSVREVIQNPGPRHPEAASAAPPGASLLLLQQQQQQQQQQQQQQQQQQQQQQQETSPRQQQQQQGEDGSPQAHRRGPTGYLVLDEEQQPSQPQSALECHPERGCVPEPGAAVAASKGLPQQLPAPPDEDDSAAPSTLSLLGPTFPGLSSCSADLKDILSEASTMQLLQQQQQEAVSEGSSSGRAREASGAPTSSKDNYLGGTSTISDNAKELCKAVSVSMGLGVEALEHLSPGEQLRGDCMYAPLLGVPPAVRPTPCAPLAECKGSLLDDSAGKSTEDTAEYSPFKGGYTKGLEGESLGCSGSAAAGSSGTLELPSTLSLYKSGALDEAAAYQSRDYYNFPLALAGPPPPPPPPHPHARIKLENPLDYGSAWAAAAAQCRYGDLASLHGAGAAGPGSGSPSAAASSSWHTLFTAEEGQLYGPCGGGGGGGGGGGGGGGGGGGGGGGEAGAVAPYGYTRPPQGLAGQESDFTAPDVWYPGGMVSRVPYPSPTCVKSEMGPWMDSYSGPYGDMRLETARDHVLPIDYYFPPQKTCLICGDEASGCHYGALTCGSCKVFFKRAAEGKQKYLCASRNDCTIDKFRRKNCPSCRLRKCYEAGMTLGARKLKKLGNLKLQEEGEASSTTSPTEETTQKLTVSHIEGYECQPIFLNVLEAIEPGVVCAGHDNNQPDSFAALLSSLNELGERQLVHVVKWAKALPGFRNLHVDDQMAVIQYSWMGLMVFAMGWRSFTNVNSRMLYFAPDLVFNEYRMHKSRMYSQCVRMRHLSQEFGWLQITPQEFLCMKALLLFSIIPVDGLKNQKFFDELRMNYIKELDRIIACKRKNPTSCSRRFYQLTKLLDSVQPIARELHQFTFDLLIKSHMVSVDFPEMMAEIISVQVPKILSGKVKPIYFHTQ
Outline: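 Readout: luciferase bioluminescence from CHO-K1 ARE-luc cells, measured 24 h post-dosing; agonism = increased mean luminescence vs DMSO controls, fitted in positive direction.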

[11] = test system: guinea pig Dopamine Transporter (DAT), gene 100714898; test: NVS_TR_gDAT: NovaScreen (NVS) Transporter Assay for guinea pig Dopamine Transporter (DAT) (AID 2283369);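 further: active compounds lower bound radioligand signal relative to DMSO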
Outline: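 Guinea pig striatal membranes; radioligand displacement measured by filter-based scintillation counting 2 h after dosing. Initial duplicate screen at 25 uM, then concentration-response up to 50 uM for hits; loss of signal versus DMSO baseline.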

[12] = target: Glucocorticoid receptor (Homo sapiens) (UniProt P04150); test: NVS_NR_hGR: NovaScreen (NVS) Nuclear Receptor Binding Assay for human Glucocorticoid Receptor (GR) (AID 2283363);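 on AC50: activity is loss of specific radioligand binding signal relative to DMSO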
Chain of Glucocorticoid receptor (Homo sapiens) (P04150 whole entry, looked up): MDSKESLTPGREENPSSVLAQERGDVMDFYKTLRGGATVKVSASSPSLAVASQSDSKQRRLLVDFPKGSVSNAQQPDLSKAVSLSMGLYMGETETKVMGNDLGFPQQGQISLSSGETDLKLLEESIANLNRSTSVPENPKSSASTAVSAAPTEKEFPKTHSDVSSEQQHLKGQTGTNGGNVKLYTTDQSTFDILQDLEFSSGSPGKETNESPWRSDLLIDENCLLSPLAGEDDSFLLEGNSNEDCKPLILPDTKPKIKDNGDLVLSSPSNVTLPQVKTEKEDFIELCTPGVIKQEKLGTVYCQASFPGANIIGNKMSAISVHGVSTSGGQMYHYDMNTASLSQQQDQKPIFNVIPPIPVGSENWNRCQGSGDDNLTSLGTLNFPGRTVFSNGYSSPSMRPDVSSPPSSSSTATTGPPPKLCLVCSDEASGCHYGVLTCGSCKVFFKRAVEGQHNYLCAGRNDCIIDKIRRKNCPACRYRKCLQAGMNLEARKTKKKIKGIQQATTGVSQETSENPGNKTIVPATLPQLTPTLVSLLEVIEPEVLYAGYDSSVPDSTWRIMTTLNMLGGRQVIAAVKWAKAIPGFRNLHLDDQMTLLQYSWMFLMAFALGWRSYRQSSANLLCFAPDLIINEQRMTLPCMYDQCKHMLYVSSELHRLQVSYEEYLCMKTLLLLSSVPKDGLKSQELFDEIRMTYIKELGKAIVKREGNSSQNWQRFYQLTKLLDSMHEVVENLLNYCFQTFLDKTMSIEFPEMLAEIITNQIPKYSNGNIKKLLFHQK
Outline: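 Compounds first tested in duplicate at 25 uM, actives followed up in concentration series. Binding to extracted GR protein measured as competitive radioligand displacement, filter scintillation read 16 h post-dosing, normalised to DMSO.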

[13] = target: human Peroxisome Proliferator-activated Receptor alpha (PPARa), PPARA (gene 5465) (UniProt Q07869); test: NVS_NR_hPPARa: NovaScreen (NVS) Nuclear Receptor Binding Assay for human Peroxisome Proliferator-activated Receptor alpha (PPARa) (AID 2283359);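 further: activity means loss of TR-FRET signal versus DMSO baseline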
Outline: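 Loss of TR-FRET binding signal relative to DMSO was measured 1 h after chemical addition to extracted receptor protein. Chemicals were first tested in duplicate at 25 uM, and actives were followed up in concentration series.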

[14] = target: Nuclear receptor subfamily 1 group I member 2 (Homo sapiens) (UniProt O75469); test: NVS_NR_hPXR: NovaScreen (NVS) Nuclear Receptor Binding Assay for human Pregnane X Receptor (PXR) (AID 2283365);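 further: a drop in FRET signal versus DMSO baseline means the compound binds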
Outline: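 Cell-free binding assay with extracted human PXR protein, read by TR-FRET 2 h after dosing; loss of signal relative to DMSO baseline indicates binding. Primary screen at 25 uM in duplicate, actives retested in concentration series.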

[15] = target: guinea pig Sigma Receptor, Non-selective Binding, SIGMAR1 (gene 100135589) (UniProt Q60492); test: NVS_OR_gSIGMA_NonSelective: NovaScreen (NVS) Nuclear Receptor Binding Assay for guinea pig Sigma Receptor, Non-selective Binding (AID 2283367)
Chain of guinea pig Sigma Receptor, Non-selective Binding, SIGMAR1 (gene 100135589) (Q60492 whole entry, looked up): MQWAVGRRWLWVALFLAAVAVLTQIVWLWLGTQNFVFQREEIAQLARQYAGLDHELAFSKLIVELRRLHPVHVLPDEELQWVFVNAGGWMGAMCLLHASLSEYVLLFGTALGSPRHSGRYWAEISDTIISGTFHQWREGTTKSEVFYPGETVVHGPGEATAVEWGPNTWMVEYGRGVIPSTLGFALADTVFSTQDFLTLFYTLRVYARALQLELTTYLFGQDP
Outline: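 Guinea pig brain membrane sigma sites were labelled with a radioligand, and bound radioactivity was counted after filtration 1 h post-dose. Compounds were screened at 25 uM in duplicate, then retested as concentration series when active.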

[16] = target: human Serotonin Transporter (SERT), SLC6A4 (gene 6532) (UniProt P31645); test: NVS_TR_hSERT: NovaScreen (NVS) Transporter Assay for human Serotonin Transporter (SERT) (AID 2283372)
Outline: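 Human platelet membrane preparation; displacement of radioligand from serotonin transporter measured after 1 h by filtration and scintillation counting. Single 25 uM duplicate screen, then concentration series for actives, with DMSO as negative baseline.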

[17] = test system: rat Norepinephrine Transporter (NET), gene 83511; test: NVS_TR_rNET: NovaScreen (NVS) Transporter Assay for rat Norepinephrine Transporter (NET) (AID 2283373)
Outline: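 Competitive radioligand displacement at the rat NET using forebrain membrane preparations, 1 h incubation, filter-based scintillation readout. Primary testing in duplicate at a single 25 uM concentration; confirmed actives retested across concentrations.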

CCCCCCCCCCCC(=O)OC
outcome [1]: inactive
outcome [2]: inactive
outcome [3]: inactive

CN1CCCC1=O
outcome [1]: inactive
outcome [3]: inactive

CNCc1cc(F)ccc1Oc1ccc(Cl)c(Cl)c1
outcome [1]: inactive
outcome [4]: inactive
AC50 [5]: 0.00346 µM (active)
outcome [3]: inactive

Cc1ccc(N(C)C)cc1
outcome [1]: inactive
outcome [3]: inactive

COCCOC[C@H](CC1(C(=O)NC2CCC(C(=O)O)CC2)CCCC1)C(=O)Oc1ccc2c(c1)CCC2 (stereo not given in full)
outcome [1]: inactive
outcome [4]: inactive
outcome [3]: inactive

CC1(C)CC(N=C=O)CC(C)(CN=C=O)C1 (stereo not given)
outcome [6]: inactive
AC50 [7]: 9.14 µM (active)

CCCc1cc(=O)[nH]c(=S)[nH]1
outcome [8]: inactive

COc1ccc2c(c1)c(CC(=O)O)c(C)n2C(=O)c1ccc(Cl)cc1
outcome [9]: inactive
outcome [10]: inactive

CC=Cc1ccc(O)c(OC)c1
AC50 [11]: 16.6 µM (active)
outcome [2]: inactive

CC(=O)C(C)=CC1C(C)=CCCC1(C)C (stereo not given)
outcome [2]: inactive
outcome [8]: inactive

CC1(C)NC(=O)NC1=O
outcome [8]: inactive

Nc1ccc(S(=O)(=O)c2ccc(N)cc2)cc1
AC50 [11]: 25 µM (active)
outcome [7]: inactive

Cc1ccc2ncccc2c1
outcome [9]: inactive
outcome [6]: inactive

Nc1ccc2c(c1)C(=O)c1ccccc1C2=O
outcome [6]: inactive
outcome [12]: inactive
outcome [2]: inactive
outcome [7]: inactive

COc1ccc(S(=O)(=O)N2C(=O)[C@@](c3ccccc3OC)(N3C[C@H](O)C[C@H]3C(=O)N(C)C)c3cc(Cl)ccc32)c(OC)c1
AC50 [12]: 5.95 µM (active)
AC50 [11]: 25 µM (active)
outcome [2]: inactive
AC50 [7]: 41.6 µM (active)
AC50 [10]: 0.694 µM (active)

COc1ccc(C)cc1N
outcome [9]: inactive
outcome [10]: inactive

Cc1cc(NC(=O)C(=O)O)cc(C)c1Oc1ccc(O)c2c1CCC2
outcome [13]: inactive
outcome [6]: inactive
outcome [10]: inactive

C=CCc1ccc(O)c(OC)c1
AC50 [2]: 25 µM (active)

NCCO
outcome [9]: inactive

CN[C@H]1CC[C@@H](c2ccc(Cl)c(Cl)c2)c2ccc(S(N)(=O)=O)cc21
outcome [2]: inactive
outcome [8]: inactive
outcome [10]: inactive
outcome [3]: inactive

COc1cc(S(=O)(=O)O)c(C)cc1N=Nc1c(O)ccc2cc(S(=O)(=O)O)ccc12
outcome [12]: inactive
outcome [7]: inactive

CCCCCCCCCCCCCCCCCC(=O)O
AC50 [13]: 0.608 µM (active)

FC(F)(F)C(F)(F)C(F)(F)C(F)(F)C(F)(F)C(F)(F)CCI
outcome [9]: inactive
outcome [14]: inactive
AC50 [15]: 3.3 µM (active)

CN1CCN(Cc2cc(-c3ccc4[nH]c(=O)oc4c3)co2)[C@@H](c2ccc(F)cc2)C1
AC50 [12]: 13.2 µM (active)
AC50 [15]: 5.66 µM (active)
AC50 [11]: 5.69 µM (active)
AC50 [16]: 3.37 µM (active)
AC50 [5]: 2.52 µM (active)
AC50 [7]: 12.7 µM (active)
AC50 [8]: 5.79 µM (active)

Cc1ccc(C)c(O)c1C
outcome [10]: inactive

CC(=O)OC/C=C(\C)CCC=C(C)C
outcome [14]: inactive
outcome [2]: inactive

NC(=O)Cn1c(=O)cc(CCN2CCN(c3nccc4sccc34)CC2)c2ccc(F)cc21
AC50 [15]: 2.1 µM (active)

Cc1ccccc1Cl
AC50 [15]: 15.7 µM (active)
outcome [8]: inactive
outcome [10]: inactive

C=CCOC(=O)c1ccccc1C(=O)OCC=C
outcome [13]: inactive
AC50 [2]: 0.00781 µM (active)
AC50 [17]: 25 µM (active)

CCOc1ccc2c(c1)C(C)=CC(C)(C)N2
outcome [13]: inactive
outcome [6]: inactive
AC50 [15]: 16.4 µM (active)
outcome [2]: inactive
outcome [7]: inactive
outcome [10]: inactive

Cc1nc(C)nc(N2C[C@@H](C)N(c3ccnc([C@@H](C)O)n3)[C@@H](C)C2)n1
AC50 [15]: 3.21 µM (active)

CC(CO)OC(C)CO (stereo not given) (tested in a mixture with another compound)
outcome [13]: inactive
outcome [14]: inactive
